We go through 7 compounds from PubChem BioAssay (NCATS).

“And” between values parts separate entries of the source, which are not always exact repeats. Equal entries are not always repeated. A number with no mark means an inactive call. Records with an inconclusive call do not appear. The source made the active and inactive calls. Unless noted, calls come from the whole dose curve; as a rule, active = well fitted curve in either direction with a large enough effect (not every such curve was filed as active); inconclusive = small, poorly fitted or top-dose-only effect, or another doubt; inactive = flat fitted curve, though single readings scatter. Some results are limits rather than exact numbers.

Assay [1] addresses Lysosomal acid glucosylceramidase (Homo sapiens) (UniProt P04062). As to the kind of experiment: Glucocerebrosidase-p2 (AID 348; in the data active = potency below about 10 µM; note: potency is the fitted concentration of half-maximal effect). Particulars: purified GBA, blue fluorogenic substrate, 40 min. The method, boiled down: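 Normal human glucocerebrosidase (0.2 nM) with blue fluorogenic substrate (80 uM final) in citrate/phosphate pH 5.9 with 10mM sodium taurocholate, 0.01% tween-20; 40 min RT, NaOH/glycine stop; fluorescence Ex 365/Em 440; AC50 from a titration from 0.6 nM upwards.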

Assay [2] in a line: AP1 Signaling Pathway (AID 357).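 Note: ME-180 reporter cells stimulated with EGF at its EC50 level; % is set by controls: 0 for no effect and ±100 for the full control effect.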 Particulars: ME-180 AP-1-bla reporter, EGF-induced, beta-lactamase ratio, 5 h; at 7.69 µM (top of the series) unless noted. The essentials:
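A ratiometric CCF4 readout (405 nm excitation; 460 and 530 nm emission) quantified AP-1-driven beta-lactamase in ME-180 cells after 5 h with compound and EC50 EGF; AC50 values were derived for activators and inhibitors.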

Assay [3] is described as follows: NFAT Signaling Pathway (AID 444).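 Note: carbachol stimulus at about its EC50 of 1 µM final; % is set by controls: 0 for no effect and ±100 for the full control effect.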 The following applies: Jurkat NFAT-bla M1, carbachol, beta-lactamase ratio, 5 h. The method, boiled down:
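Jurkat cells carrying an NFAT-driven β-lactamase reporter and co-transfected muscarinic M1 receptor were treated with compound plus carbachol (1 uM final, an EC50 level) for 5 h at 37 °C. CCF4 loading followed for 1 h at RT; 460/530 nm ratio gave %activity.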

A short description of assay [4]: Stat Signaling Pathway (AID 446).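 Note: ME-180 cervical cancer cells given 40 pM IL-6 alongside compound; SIE-controlled beta-lactamase reporter measured as 460/530 nm FRET emission ratio; % is set by controls: 0 for no effect and ±100 for the full control effect.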 The following applies: ME-180 (cervical carcinoma) SIE beta-lactamase reporter, IL-6 stimulated, 5 h. The essentials:
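Normalization used AC90 stimulation (300 pM IL-6) and AC90 inhibition (125 nM pan-JAK inhibitor at 40 pM IL-6). The underlying signal is SIE-driven beta-lactamase in ME-180 cells after 5 h IL-6 exposure with compound.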

Assay [5] addresses Glucocorticoid receptor (Homo sapiens) (UniProt P04150). As to the kind of experiment: GR-GFP Redistribution (AID 450;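 active = compounds whose dose series gives a full or clear partial fitted curve of increased nuclear translocation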; note: potency is the fitted concentration of half-maximal effect). Particulars: U2OS GR-GFP nuclear translocation, laser cytometry, 2 h.
Assay [6] has the same target. Kind of assay: GR-EFC Redistribution (AID 451; calls by dose curve; note: potency is the fitted concentration of half-maximal effect). Particulars: CHO-K1 GR-EFC translocation, beta-gal luminescence, 2 h. The method, boiled down:
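CHO-K1 cells stably expressing nuclear-localized β-gal enzyme acceptor and GR fused C-terminally to the enzyme donor fragment; ligand-driven nuclear translocation restores β-gal by complementation. Compounds titrated up to 46 uM final, 2 h at 37 °C; luminescence read.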

Assay [7] concerns the target Mitogen-activated protein kinase 10 (Mus musculus) (UniProt Q61831). Kind of assay: JNK3 AlphaScreen Assay (AID 530).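 Note: kinase came from lysate of stimulated human HepG2 cells; % is set by controls: 0 for no effect and ±100 for the full control effect.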 Particulars: JNK3 lysate, c-Jun phosphorylation; series mostly up to 11.4 µM. The method, boiled down: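 Biotinylated GST-cJun(1-79) served as substrate for JNK3 in HepG2 lysates stimulated with IL-1beta and TNF-alpha. ATP was 10 uM final, pH 7.6. Ser73 phosphorylation was quantified by AlphaScreen (680 nm excitation).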

For assay [8], the target named is 3',5'-cyclic-AMP phosphodiesterase 4B (Homo sapiens) (UniProt Q07343). Kind of assay: qHTS Assay for Inhibitors of PDE-IV (AID 607; active = well fitted activation curve with a large enough effect in the main read-out, with a control signal flat, not every such curve was filed as active; note: % of control where 0% means no effect). Particulars: HEK293 ACTOne CNG channel cells, membrane potential fluorescence; series mostly up to 22.9 µM. The method, boiled down:
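HEK293 ACTOne cells with CNG channel (1000/well), endogenous PDE4; membrane potential dye, compounds up to 22.9 uM final. Fluorescence Ex 535/Em 590; RO 20-1724 (100 uM final) as reference.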

In assay [9] the target is ATP-dependent 6-phosphofructokinase (Trypanosoma brucei brucei) (UniProt O15648). Kind of assay: qHTS Assay to Find Inhibitors of T. brucei phosphofructokinase: hit validation (AID 492961; active = well fitted curve in the direction sought with a large enough effect; an effect the other way counts as inactive or inconclusive). Particulars: T. brucei PFK, ADP-Glo luminescence; series mostly up to 51.4 µM. The essentials: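 Percent activity derived from corrected luminescence, normalized between 0x and 1x enzyme controls, then fitted to concentration-response curves. Conditions: 1.25 nM PFK, 0.1 mM ATP, 0.5 mM F6P, 45 min RT.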
Background: qHTS replaces the single test concentration by a dilution series.

The nature of assay [10]: qHTS profiling for inhibitors of Plasmodium falciparum proliferation (AID 504749; active = well fitted curve in the direction sought with a large enough effect; an effect the other way counts as inactive or inconclusive;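 note: 0% = DMSO vehicle and full inhibition = artemisinin control; nearly all actives have a fitted effect of over 60% in size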). The following applies: P. falciparum in erythrocytes, SYBR Green DNA, 72 h, at 28.7 µM (top of the series). The method, boiled down: (§1)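 Fluorescence of SYBR Green-bound parasite DNA, read at 485/535 nm, served as the growth measure. Infected erythrocytes were cultured with compound 72 h; artemisinin (0.29 uM) and DMSO wells defined the normalization range.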

The next assay concerns AS120. Described as above. The following applies: P. falciparum in erythrocytes, SYBR Green DNA, 72 h; series mostly up to 28.7 µM. The essentials:
as §1

In the next assay the test system is ATS189. The assay is described as above. The following applies: P. falciparum in erythrocytes, SYBR Green DNA, 72 h; series mostly up to 28.7 µM. The method, boiled down:
as §1

The next assay relates to W2. Described as above. The following applies: P. falciparum in erythrocytes, SYBR Green DNA, 72 h; series mostly up to 28.7 µM. The method, boiled down:
as §1

Assay [11] addresses Cytochrome P450 1A2 (Homo sapiens) (UniProt P05177). As to the kind of experiment: p450-cyp1a2 (AID 410; calls by dose curve; note: potency is the fitted concentration of half-maximal effect). Particulars: recombinant CYP1A2, luciferin-ME demethylation, luminescence; series mostly up to 11.4 µM. The method, boiled down: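 20nM CYP1A2, 100uM Luciferin-ME (=Km), 100mM KPO4; cpd 10 min RT; +NADPH regen, 60 min RT; stop/detect 20 min; luminescence. Normalized to furafylline 57 uM = full inhibition.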

Assay [12] has as its target Cytochrome P450 3A4 (Homo sapiens) (UniProt P08684). As to the kind of experiment: qHTS Assay for Inhibitors and Substrates of Cytochrome P450 3A4 (AID 884; active = well fitted curve in the direction sought with a large enough effect; an effect the other way counts as inactive or inconclusive; note: potency is the fitted concentration of half-maximal effect; nearly all actives have a fitted effect of over 50% in size). The following applies: recombinant CYP3A4, Luciferin-PPXE luminescence; series mostly up to 57.1 µM. The essentials:
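Luminescent readout of luciferin produced by CYP3A4 (20 nM) dealkylation of Luciferin-PPXE, 25 uM (its KM). NADPH-driven reaction ran 60 min at RT after 10 min compound preincubation; data scaled to 57 uM ketoconazole as 100% inhibition.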

For assay [13] the target is unchanged. Kind of assay: qHTS Assay for Activators of Cytochrome P450 3A4 (AID 885; active = well fitted curve in the direction sought with a large enough effect; an effect the other way counts as inactive or inconclusive; note: nearly all actives have a fitted effect of over 65% in size). The following applies: recombinant CYP3A4, Luciferin-PPXE luminescence, 60 min; series mostly up to 11.4 µM. The essentials:
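Human CYP3A4 dealkylates Luciferin-PPXE to luciferin, which luciferase detection converts to light. Substrate was at its KM (25uM), buffer 200mM KPO4, reaction 60 min at RT.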

Assay [14] addresses Cytochrome P450 2C19 (Homo sapiens) (UniProt P33261). As to the kind of experiment: qHTS Assay for Inhibitors and Substrates of Cytochrome P450 2C19 (AID 899; active = well fitted curve in the direction sought with a large enough effect; an effect the other way counts as inactive or inconclusive; note: potency is the fitted concentration of half-maximal effect; nearly all actives have a fitted effect of over 60% in size). Particulars: recombinant CYP2C19, luciferin-H EGE luminescence; series mostly up to 11.4 µM. The essentials: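 NADPH-dependent conversion of Luciferin-H EGE (10uM, at KM) by 5nM enzyme in 50mM KPO4, 60 min at 37C following 10 min compound preincubation. Stopped with luciferin detection buffer; luminescence read after 20 min.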

Where [15] appears, read: at 7.69 µM (top of the series) unless noted.

Sequence of Lysosomal acid glucosylceramidase (Homo sapiens) (P04062 whole entry, looked up): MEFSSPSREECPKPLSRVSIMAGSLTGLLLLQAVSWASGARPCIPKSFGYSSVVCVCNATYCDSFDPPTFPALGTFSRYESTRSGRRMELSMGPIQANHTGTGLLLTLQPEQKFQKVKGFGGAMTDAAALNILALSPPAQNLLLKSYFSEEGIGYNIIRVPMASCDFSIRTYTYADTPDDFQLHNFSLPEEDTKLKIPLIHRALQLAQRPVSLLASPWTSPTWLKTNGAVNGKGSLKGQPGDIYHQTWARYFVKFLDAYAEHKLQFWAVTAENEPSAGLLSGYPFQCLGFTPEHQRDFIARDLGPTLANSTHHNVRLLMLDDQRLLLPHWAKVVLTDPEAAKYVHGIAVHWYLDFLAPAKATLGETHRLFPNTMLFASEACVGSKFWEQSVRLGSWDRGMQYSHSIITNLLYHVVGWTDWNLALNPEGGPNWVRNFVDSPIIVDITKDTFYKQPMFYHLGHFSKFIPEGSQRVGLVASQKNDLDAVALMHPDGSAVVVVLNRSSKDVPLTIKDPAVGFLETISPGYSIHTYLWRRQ
Sequence of Glucocorticoid receptor (Homo sapiens) (P04150 whole entry, looked up): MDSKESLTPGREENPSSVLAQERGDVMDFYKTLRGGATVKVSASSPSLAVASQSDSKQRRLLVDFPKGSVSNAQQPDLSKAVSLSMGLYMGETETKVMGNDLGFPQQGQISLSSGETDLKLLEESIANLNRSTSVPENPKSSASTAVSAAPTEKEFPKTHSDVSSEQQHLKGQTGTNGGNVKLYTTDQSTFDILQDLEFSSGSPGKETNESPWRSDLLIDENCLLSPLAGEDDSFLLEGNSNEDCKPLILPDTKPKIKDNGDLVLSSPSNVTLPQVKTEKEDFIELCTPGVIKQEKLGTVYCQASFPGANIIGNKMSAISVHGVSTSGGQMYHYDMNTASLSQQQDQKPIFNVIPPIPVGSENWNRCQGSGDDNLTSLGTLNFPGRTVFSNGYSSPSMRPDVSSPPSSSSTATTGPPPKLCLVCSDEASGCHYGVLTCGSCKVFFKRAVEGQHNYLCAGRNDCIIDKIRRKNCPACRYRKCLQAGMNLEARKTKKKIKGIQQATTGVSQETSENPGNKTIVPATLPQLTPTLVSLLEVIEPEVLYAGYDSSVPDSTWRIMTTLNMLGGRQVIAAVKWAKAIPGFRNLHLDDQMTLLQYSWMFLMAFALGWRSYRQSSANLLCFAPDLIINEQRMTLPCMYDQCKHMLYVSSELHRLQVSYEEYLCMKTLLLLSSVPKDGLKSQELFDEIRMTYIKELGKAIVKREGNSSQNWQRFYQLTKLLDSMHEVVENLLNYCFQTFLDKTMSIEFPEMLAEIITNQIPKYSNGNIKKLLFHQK
Sequence of 3',5'-cyclic-AMP phosphodiesterase 4B (Homo sapiens) (Q07343 whole entry, looked up): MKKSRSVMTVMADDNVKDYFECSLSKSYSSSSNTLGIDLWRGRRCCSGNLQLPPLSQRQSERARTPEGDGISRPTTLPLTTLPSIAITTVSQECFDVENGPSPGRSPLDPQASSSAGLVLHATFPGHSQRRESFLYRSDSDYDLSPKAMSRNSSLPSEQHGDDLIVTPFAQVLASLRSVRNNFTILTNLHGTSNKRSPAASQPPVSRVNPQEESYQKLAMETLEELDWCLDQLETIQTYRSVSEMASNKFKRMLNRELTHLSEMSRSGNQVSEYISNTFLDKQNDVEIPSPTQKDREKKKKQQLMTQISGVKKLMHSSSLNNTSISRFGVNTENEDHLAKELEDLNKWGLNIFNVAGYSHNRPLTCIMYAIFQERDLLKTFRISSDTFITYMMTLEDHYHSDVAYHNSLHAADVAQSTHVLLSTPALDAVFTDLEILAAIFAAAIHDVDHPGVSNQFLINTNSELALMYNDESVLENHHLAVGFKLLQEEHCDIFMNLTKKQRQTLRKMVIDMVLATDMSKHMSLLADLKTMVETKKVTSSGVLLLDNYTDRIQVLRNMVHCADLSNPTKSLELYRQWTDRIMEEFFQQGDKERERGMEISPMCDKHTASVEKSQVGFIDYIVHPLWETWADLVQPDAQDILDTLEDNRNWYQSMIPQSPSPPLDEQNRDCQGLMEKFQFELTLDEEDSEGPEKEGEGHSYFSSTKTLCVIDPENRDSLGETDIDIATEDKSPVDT
Sequence of Cytochrome P450 3A4 (Homo sapiens) (P08684 whole entry, looked up): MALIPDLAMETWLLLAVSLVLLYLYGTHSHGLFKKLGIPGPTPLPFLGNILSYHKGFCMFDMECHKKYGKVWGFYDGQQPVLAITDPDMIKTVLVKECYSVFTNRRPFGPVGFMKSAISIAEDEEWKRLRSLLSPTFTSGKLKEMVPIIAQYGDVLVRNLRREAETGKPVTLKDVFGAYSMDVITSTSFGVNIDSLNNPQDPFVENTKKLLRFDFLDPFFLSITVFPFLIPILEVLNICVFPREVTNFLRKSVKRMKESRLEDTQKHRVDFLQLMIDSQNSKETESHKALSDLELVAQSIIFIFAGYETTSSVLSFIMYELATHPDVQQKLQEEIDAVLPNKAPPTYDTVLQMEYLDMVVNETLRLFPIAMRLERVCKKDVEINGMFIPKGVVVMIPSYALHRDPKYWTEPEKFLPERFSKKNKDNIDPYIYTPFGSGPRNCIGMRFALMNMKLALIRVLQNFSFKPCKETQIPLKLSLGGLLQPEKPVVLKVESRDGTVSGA
Sequence of ATP-dependent 6-phosphofructokinase (Trypanosoma brucei brucei) (O15648 whole entry, looked up): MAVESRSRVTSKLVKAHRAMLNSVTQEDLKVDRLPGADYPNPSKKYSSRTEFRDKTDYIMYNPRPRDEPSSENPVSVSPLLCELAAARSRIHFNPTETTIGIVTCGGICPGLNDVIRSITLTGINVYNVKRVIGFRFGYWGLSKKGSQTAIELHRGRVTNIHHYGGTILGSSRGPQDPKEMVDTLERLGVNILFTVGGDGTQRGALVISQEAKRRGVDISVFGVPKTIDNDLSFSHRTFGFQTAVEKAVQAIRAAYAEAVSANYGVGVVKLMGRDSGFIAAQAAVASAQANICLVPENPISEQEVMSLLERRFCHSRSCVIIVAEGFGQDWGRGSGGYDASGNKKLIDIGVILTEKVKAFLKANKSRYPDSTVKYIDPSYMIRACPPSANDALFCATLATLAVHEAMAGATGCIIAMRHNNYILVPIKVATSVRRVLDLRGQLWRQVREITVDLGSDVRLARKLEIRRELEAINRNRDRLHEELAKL
Sequence of Cytochrome P450 1A2 (Homo sapiens) (P05177 whole entry, looked up): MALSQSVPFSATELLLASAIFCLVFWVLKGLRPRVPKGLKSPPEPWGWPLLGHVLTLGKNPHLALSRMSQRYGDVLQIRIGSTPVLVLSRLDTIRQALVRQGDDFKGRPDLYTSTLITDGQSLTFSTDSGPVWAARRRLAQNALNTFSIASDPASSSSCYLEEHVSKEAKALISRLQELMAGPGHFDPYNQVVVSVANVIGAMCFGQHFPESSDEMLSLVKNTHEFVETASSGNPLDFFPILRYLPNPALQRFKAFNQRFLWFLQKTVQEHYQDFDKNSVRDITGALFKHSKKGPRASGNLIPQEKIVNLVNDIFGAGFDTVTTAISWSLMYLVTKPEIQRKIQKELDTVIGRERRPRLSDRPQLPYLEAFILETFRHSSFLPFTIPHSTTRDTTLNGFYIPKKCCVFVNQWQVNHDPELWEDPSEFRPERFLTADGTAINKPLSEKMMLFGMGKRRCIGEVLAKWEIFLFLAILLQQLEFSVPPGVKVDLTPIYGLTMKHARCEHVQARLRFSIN
Sequence of Cytochrome P450 2C19 (Homo sapiens) (P33261 whole entry, looked up): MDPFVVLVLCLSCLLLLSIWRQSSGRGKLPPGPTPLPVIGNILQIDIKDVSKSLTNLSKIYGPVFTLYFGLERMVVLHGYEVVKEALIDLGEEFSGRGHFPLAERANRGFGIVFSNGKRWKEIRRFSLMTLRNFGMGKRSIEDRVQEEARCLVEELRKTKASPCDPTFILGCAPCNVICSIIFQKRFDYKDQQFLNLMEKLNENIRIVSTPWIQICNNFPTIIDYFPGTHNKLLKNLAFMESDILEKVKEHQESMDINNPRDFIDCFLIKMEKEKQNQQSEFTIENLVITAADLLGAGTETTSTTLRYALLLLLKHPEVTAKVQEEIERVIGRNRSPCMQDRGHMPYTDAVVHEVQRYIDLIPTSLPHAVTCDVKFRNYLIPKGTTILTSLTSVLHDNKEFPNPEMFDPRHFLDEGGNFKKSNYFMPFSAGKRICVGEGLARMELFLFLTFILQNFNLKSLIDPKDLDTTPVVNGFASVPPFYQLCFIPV

Regarding `Cc1nc(-c2ccccc2)c(Cc2ccccc2O)c(=O)[nH]1`, the Potency was over 11.4 µM in [1], over 46 µM in assay [5] and over 9.22 µM in assay [6]. For the same compound, the activity change, negative = inhibition is -9.11% in assay [2] and 4.59% in assay [3] (setting [15]). Besides, the activity, negative = inhibition in [4] (setting [15]) is 0.211%. The Potency entry in assay [7] and in assay [8] was “inactive” in each case.

On to `CC1(C)S[C@@H]2[C@H](NC(=O)Cc3ccccc3)C(=O)N2[C@@H]1C(=O)O`, for which the Potency is over 11.4 µM in assay [1], over 46 µM in assay [5] and over 9.22 µM in assay [6]. Besides, the activity change, negative = inhibition is 11.5% in [2] and 4.82% in assay [3] (setting [15]). Moreover, the activity, negative = inhibition was -4.4% in assay [4] (setting [15]), 2.23% in [10] (parasite line A) and 9.91% in assay [10] (parasite line B). Besides, the Potency result (in assay [7]; in [8]; with AS120; in the assay with ATS189; with W2) was “inactive” in each case. Further, in assay [9], the compound was classed as inactive.

For `CC(C)(SCc1ccccc1)[C@H](N)C(=O)O`, the Potency is over 11.4 µM in [1], over 46 µM in assay [5] and over 9.22 µM in [6]. Further, the activity change, negative = inhibition in assay [2] was 0.115%; in [3] (setting [15]) it was 12.4%. In addition, the activity, negative = inhibition in assay [4] (setting [15]) was 5.95%. The Potency entry in assay [7] and in assay [8] was “inactive” each time.

As for `CC(C)Cn1cnc2c(SCc3ccc(Cl)cc3Cl)nc(N)nc21`, the Potency in assay [1] was over 11.4 µM; in assay [11] it was 1.26 µM (active); in assay [5], over 46 µM; in [6] it was over 9.22 µM; in assay [12], 3.98 µM (active); in assay [14], 2 µM (active). In addition, the activity change, negative = inhibition in [2] was -27.8%. Besides, the Potency result in assay [7], in assay [8] and in [13] was “inactive” each time.

For `C[C@H](Oc1ccc(Oc2cnc3ccc(Cl)cc3n2)cc1)C(=O)O`, the Potency in assay [1] is over 11.4 µM; in [5], over 46 µM; in assay [6], > 46 µM and > 9.22 µM. The figures for the activity change, negative = inhibition in assay [2], in assay [3] (at 7.69 µM (top of the series)) and in assay [3] (at 38 µM (top of the series)) were -24.4% [at 38 µM], 8.25% and 7.14%, respectively. Further, the results for the activity, negative = inhibition in assay [4] (at 7.69 µM (top of the series)) and in assay [4] (at 38 µM (top of the series)) were -19.5% and -10.1%, respectively. Also, the Potency result in assay [7] and in assay [8] was “inactive” in each case.

Take `O=C(c1nc2ccc([N+](=O)[O-])cc2[nH]c1=O)[C@@H](O)c1ccc2c(c1)OCO2`: the Potency is over 11.4 µM in [1], over 46 µM in assay [5] and over 9.22 µM in assay [6]. Further, the activity change, negative = inhibition was -1.57% in assay [2] and 2.9% in [3] (setting [15]). Moreover, in assay [4] (setting [15]), the activity, negative = inhibition was 12.9%. Moreover, the Potency result in [7] and in assay [8] was “inactive” each time.

For `Cc1onc(-c2c(F)cccc2Cl)c1C(=O)N[C@@H]1C(=O)N2[C@H]1SC(C)(C)[C@H]2C(=O)O`, the Potency in [1] is over 11.4 µM; in assay [5] it was over 46 µM; in assay [6], over 9.22 µM. Besides, the activity change, negative = inhibition is -24% in assay [2] and 13.8% in assay [3] (setting [15]). Besides, the results for the activity, negative = inhibition in assay [4] (setting [15]), in [10] (parasite line A) and in [10] (parasite line B) were 5.59%, 1.43% and 6.57%, respectively. The Potency result (in [7]; in assay [8]; in the assay with AS120; in the assay on ATS189; in the assay with W2) was “inactive” in each case. The compound was classed as inactive in assay [9].
